Source: PubChem BioAssay (NCI)
Compounds without any hit were thinned out: in the full panel of roughly 83,000, 20% have a hit.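 In brief: 96-well plates, 48 h treatment, single concentration, percent growth endpoint.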 The source made the active and inactive calls. How the source made its calls: active means growth percent below 10; inactive means the rest.

Legend:
Assay in all cases: NCI-60 one-dose screen, 48 h (100 = growth as untreated, 0 = no growth, -100 = all killed)
Details in all cases: 10 µM unless noted
SR leukemia = tested on: SR leukemia
RPMI-8226 leukemia = tested on: RPMI-8226 leukemia
OVCAR-8 ovarian = tested on: OVCAR-8 ovarian
OVCAR-5 ovarian = tested on: OVCAR-5 ovarian
OVCAR-4 ovarian = tested on: OVCAR-4 ovarian
SK-OV-3 ovarian = tested on: SK-OV-3 ovarian
IGROV1 ovarian = tested on: IGROV1 ovarian
OVCAR-3 ovarian = tested on: OVCAR-3 ovarian
HS 578T breast = tested on: HS 578T breast
NCI/ADR-RES ovarian = tested on: NCI/ADR-RES ovarian
T-47D breast = tested on: T-47D breast
BT-549 breast = tested on: BT-549 breast
MDA-MB-435 melanoma = tested on: MDA-MB-435 melanoma
SW-620 colon = tested on: SW-620 colon
MCF7 breast = tested on: MCF7 breast
HCT-116 colon = tested on: HCT-116 colon
HCC-2998 colon = tested on: HCC-2998 colon
KM12 colon = tested on: KM12 colon

Measured: growth

COc1cc2c(cc1OC)-c1c(oc3c4c(ccc3c1=O)OC(C)(C)C=C4)CO2
inactive: SR leukemia 42.6% | RPMI-8226 leukemia 49.3% | OVCAR-8 ovarian 67.7% | OVCAR-5 ovarian 89.3% | OVCAR-4 ovarian 41.8% | SK-OV-3 ovarian 77.6% | IGROV1 ovarian 85% | OVCAR-3 ovarian 63.7% | HS 578T breast 99.8% | NCI/ADR-RES ovarian 65.8% | T-47D breast 39.2% | BT-549 breast 52.6% | MDA-MB-435 melanoma 61.2% | SW-620 colon 89.8% | MCF7 breast 48.8% | HCT-116 colon 40.3% | HCC-2998 colon 81.5% | KM12 colon 76.8%

O=c1cc(Cl)[nH]c(=O)[nH]1
inactive: SR leukemia 111% | RPMI-8226 leukemia 98.6% | OVCAR-8 ovarian 104% | OVCAR-5 ovarian 105% | OVCAR-4 ovarian 109% | SK-OV-3 ovarian 85.2% | IGROV1 ovarian 109% | OVCAR-3 ovarian 109% | HS 578T breast 103% | NCI/ADR-RES ovarian 105% | T-47D breast 95.1% | BT-549 breast 103% | MDA-MB-435 melanoma 111% | SW-620 colon 106% | MCF7 breast 92.5% | HCT-116 colon 101% | HCC-2998 colon 93.5% | KM12 colon 105%

FC(F)(F)c1cccc([Si](F)(c2cccc(C(F)(F)F)c2)c2cccc(C(F)(F)F)c2)c1
inactive: SR leukemia 74% | RPMI-8226 leukemia 52.3% | OVCAR-8 ovarian 91.5% | OVCAR-5 ovarian 91.3% | OVCAR-4 ovarian 65.9% | SK-OV-3 ovarian 99% | IGROV1 ovarian 82.5% | OVCAR-3 ovarian 68% | HS 578T breast 85.3% | NCI/ADR-RES ovarian 72.6% | T-47D breast 40.4% | BT-549 breast 64.5% | MDA-MB-435 melanoma 95% | SW-620 colon 82% | MCF7 breast 67.1% | HCT-116 colon 15.6% | HCC-2998 colon 99% | KM12 colon 74.8%

Cc1cc(N2CCOCC2)nc(N(CCNc2ccnc3cc(Cl)ccc23)Cc2ccco2)n1
active: SR leukemia -22.6% | RPMI-8226 leukemia -21.6% | OVCAR-3 ovarian -64.3% | T-47D breast -6.08%
inactive: OVCAR-8 ovarian 34.6% | OVCAR-5 ovarian 101% | OVCAR-4 ovarian 37.2% | SK-OV-3 ovarian 91.1% | IGROV1 ovarian 40.7% | HS 578T breast 64% | NCI/ADR-RES ovarian 50.8% | BT-549 breast 30.2% | MDA-MB-435 melanoma 26.6% | SW-620 colon 50.5% | MCF7 breast 40.6% | HCT-116 colon 14.5% | HCC-2998 colon 62.9% | KM12 colon 44.8%

CC(C)C(=O)Nc1nc2c(s1)CCCc1ccn(S(=O)(=O)c3ccccc3)c1-2
inactive: SR leukemia 84.3% | RPMI-8226 leukemia 87.5% | OVCAR-8 ovarian 101% | OVCAR-5 ovarian 99.2% | OVCAR-4 ovarian 104% | SK-OV-3 ovarian 87.4% | IGROV1 ovarian 107% | OVCAR-3 ovarian 107% | HS 578T breast 101% | NCI/ADR-RES ovarian 94.2% | T-47D breast 91.9% | BT-549 breast 89.8% | MDA-MB-435 melanoma 106% | SW-620 colon 105% | MCF7 breast 86.3% | HCT-116 colon 78.9% | HCC-2998 colon 106% | KM12 colon 97.1%

C=C1C(=O)O[C@H]2[C@H]1CC/C(COC(=O)c1ccc(Br)cc1)=C\CC[C@@]1(C)O[C@@H]21
active: SR leukemia -27.5% | RPMI-8226 leukemia -44.5% | OVCAR-8 ovarian -36.6% | OVCAR-5 ovarian 1.16% | OVCAR-4 ovarian -14.3% | IGROV1 ovarian -57.6% | OVCAR-3 ovarian -81.2% | T-47D breast -47% | BT-549 breast -8.16% | MDA-MB-435 melanoma -35.4% | SW-620 colon -47.5% | MCF7 breast -18.5% | HCT-116 colon -84.3%
inactive: SK-OV-3 ovarian 111% | HS 578T breast 17.8% | NCI/ADR-RES ovarian 24.7% | HCC-2998 colon 87.3% | KM12 colon 56.2%

N#Cc1c(N)nc(Cl)c(C#N)c1C(=O)c1ccccc1
inactive: OVCAR-8 ovarian 36.8% | OVCAR-5 ovarian 91.2% | OVCAR-4 ovarian 96.7% | SK-OV-3 ovarian 74.5% | IGROV1 ovarian 32.1% | OVCAR-3 ovarian 50.4% | HS 578T breast 71% | NCI/ADR-RES ovarian 81.4% | T-47D breast 42.4% | BT-549 breast 24.9% | MDA-MB-435 melanoma 14.6% | SW-620 colon 43.3% | MCF7 breast 18.9% | HCT-116 colon 30.2% | HCC-2998 colon 76.5% | KM12 colon 28%
active: SR leukemia -17.6% | RPMI-8226 leukemia -17.6%

C=CCn1c(SCC(=O)Nc2ccc(/C(C)=N\O)cc2)nnc1-c1cc(-c2ccc(OC)cc2)nc2ccccc12
active: T-47D breast -4.63%
inactive: SR leukemia 33.8% | RPMI-8226 leukemia 17.3% | OVCAR-8 ovarian 15.3% | OVCAR-5 ovarian 79.4% | OVCAR-4 ovarian 53% | SK-OV-3 ovarian 52.8% | IGROV1 ovarian 11.1% | OVCAR-3 ovarian 37% | HS 578T breast 46% | NCI/ADR-RES ovarian 13.7% | BT-549 breast 35.6% | MDA-MB-435 melanoma 46.1% | SW-620 colon 39.4% | HCC-2998 colon 45.8% | KM12 colon 29%

O=S(=O)(CCN1CCOCC1)Nc1cncc(-c2ccc3ncnc(Nc4ccc(F)c(Cl)c4)c3c2)c1
active: T-47D breast -17.9%
inactive: SR leukemia 90% | RPMI-8226 leukemia 82.4% | OVCAR-8 ovarian 72.8% | OVCAR-5 ovarian 69.3% | OVCAR-4 ovarian 82.2% | SK-OV-3 ovarian 33.5% | IGROV1 ovarian 10.8% | OVCAR-3 ovarian 50.6% | HS 578T breast 37% | NCI/ADR-RES ovarian 87.3% | BT-549 breast 49.7% | MDA-MB-435 melanoma 87.2% | SW-620 colon 90.2% | MCF7 breast 47.3% | HCT-116 colon 56.1% | HCC-2998 colon 74.4% | KM12 colon 95.9%

O=C(O)c1cccc2oc(-c3ccccc3O)nc12
inactive: SR leukemia 47.6% | RPMI-8226 leukemia 50.4% | OVCAR-8 ovarian 31.9% | OVCAR-5 ovarian 74.7% | OVCAR-4 ovarian 20.8% | SK-OV-3 ovarian 58.4% | IGROV1 ovarian 60.5% | OVCAR-3 ovarian 15.5% | HS 578T breast 80.4% | NCI/ADR-RES ovarian 19.8% | T-47D breast 52.2% | BT-549 breast 75.5% | MDA-MB-435 melanoma 71.3% | SW-620 colon 47.3% | MCF7 breast 59.1% | HCT-116 colon 36.8% | HCC-2998 colon 44.7% | KM12 colon 46%

CCc1c(C)c2cc(-n3c(-c4ccc(OC)cc4)csc3=N)c(O)c(C)c2oc1=O
inactive: OVCAR-8 ovarian 17.9% | OVCAR-5 ovarian 44% | OVCAR-4 ovarian 12.3% | SK-OV-3 ovarian 43.8% | IGROV1 ovarian 25.1% | HS 578T breast 24.5% | NCI/ADR-RES ovarian 11.4% | SW-620 colon 22.9% | HCC-2998 colon 36.2% | KM12 colon 12.7%
active: SR leukemia 3.54% | RPMI-8226 leukemia -9.39% | OVCAR-3 ovarian 9% | T-47D breast -0.0975% | BT-549 breast 5.21% | MDA-MB-435 melanoma 0.357% | MCF7 breast 9.39% | HCT-116 colon 8.8%

CN(C)c1ccc(/C=c2\s/c(=C\C(=O)C(C)(C)C)[nH]c2=O)cc1
inactive: SR leukemia 92.1% | RPMI-8226 leukemia 104% | OVCAR-8 ovarian 102% | OVCAR-5 ovarian 99.7% | OVCAR-4 ovarian 85.3% | SK-OV-3 ovarian 100% | IGROV1 ovarian 88.5% | OVCAR-3 ovarian 102% | HS 578T breast 103% | NCI/ADR-RES ovarian 103% | T-47D breast 81.4% | BT-549 breast 97.3% | MDA-MB-435 melanoma 89.3% | SW-620 colon 101% | MCF7 breast 86.7% | HCT-116 colon 91.2% | HCC-2998 colon 107% | KM12 colon 81.9%

Clc1ccc(OCc2nc(-c3ccccc3)n[nH]2)c(Cl)c1
inactive: SR leukemia 97.1% | RPMI-8226 leukemia 94% | OVCAR-8 ovarian 96.5% | OVCAR-5 ovarian 99.7% | OVCAR-4 ovarian 98.1% | SK-OV-3 ovarian 80.9% | IGROV1 ovarian 97.6% | OVCAR-3 ovarian 108% | HS 578T breast 88.6% | NCI/ADR-RES ovarian 101% | T-47D breast 95.6% | BT-549 breast 100% | MDA-MB-435 melanoma 97.7% | SW-620 colon 97% | HCC-2998 colon 99.8% | KM12 colon 101%

O=C(CSc1nnc(-c2ccccc2)o1)Nc1ccc(C(=O)/C=C/c2ccccc2)cc1
inactive: SR leukemia 28.8% | OVCAR-8 ovarian 60.1% | OVCAR-5 ovarian 102% | OVCAR-4 ovarian 30.9% | SK-OV-3 ovarian 108% | IGROV1 ovarian 38% | OVCAR-3 ovarian 41.8% | HS 578T breast 88.5% | NCI/ADR-RES ovarian 53.6% | T-47D breast 79.4% | BT-549 breast 74.5% | MDA-MB-435 melanoma 55.5% | SW-620 colon 39.4% | HCC-2998 colon 46.5% | KM12 colon 30.2%
active: RPMI-8226 leukemia 2.35% | MCF7 breast 7.77% | HCT-116 colon -2.15%

S=C=NP1(N=C=S)=NP(N=C=S)(N=C=S)=NP(N=C=S)(N=C=S)=NP(N=C=S)(N=C=S)=N1 (configuration not stated)
inactive: SR leukemia 88.8% | RPMI-8226 leukemia 103% | OVCAR-8 ovarian 95.6% | OVCAR-5 ovarian 107% | OVCAR-4 ovarian 96.7% | SK-OV-3 ovarian 84.3% | IGROV1 ovarian 97.9% | OVCAR-3 ovarian 112% | HS 578T breast 98.5% | NCI/ADR-RES ovarian 107% | T-47D breast 82.3% | BT-549 breast 80.4% | MDA-MB-435 melanoma 104% | SW-620 colon 108% | MCF7 breast 91% | HCT-116 colon 98.8% | HCC-2998 colon 102% | KM12 colon 102%

C=CC(C)(O)CCC1C(=C)CCC2C(C)(C)CCCC12C (configuration not stated)
inactive: SR leukemia 90.2% | RPMI-8226 leukemia 102% | OVCAR-8 ovarian 114% | OVCAR-5 ovarian 106% | OVCAR-4 ovarian 114% | SK-OV-3 ovarian 94.1% | IGROV1 ovarian 108% | OVCAR-3 ovarian 105% | HS 578T breast 113% | NCI/ADR-RES ovarian 101% | T-47D breast 99.4% | BT-549 breast 111% | MDA-MB-435 melanoma 107% | SW-620 colon 111% | MCF7 breast 92.7% | HCT-116 colon 107% | HCC-2998 colon 99.5% | KM12 colon 99.8%

C[C@]12O[C@H]1[C@H](O)c1c(cc(O)c3c1C(=O)c1cccc(O)c1-3)C2=O
inactive: SR leukemia 93.6% | RPMI-8226 leukemia 93.6% | OVCAR-8 ovarian 98.1% | OVCAR-5 ovarian 106% | OVCAR-4 ovarian 92.4% | SK-OV-3 ovarian 97.9% | IGROV1 ovarian 102% | OVCAR-3 ovarian 106% | HS 578T breast 93.9% | NCI/ADR-RES ovarian 107% | T-47D breast 100% | BT-549 breast 95.5% | MDA-MB-435 melanoma 104% | SW-620 colon 113% | MCF7 breast 97.9% | HCT-116 colon 93.4% | HCC-2998 colon 112% | KM12 colon 103%
